# High-throughput results (PubChem)
# aSyn UTR act = Activators working through SNCA 5'UTR binding (MLPCN); alpha-synuclein 5'UTR reporter, activators screen; activity score, % (tested at 7.5 µM), hits read low; actives 7.1% (n = 300,000); in the data active = activity score below about -60%
# An asterisk follows results filed as active. These entries were drawn from the full list.
SMILES,aSyn UTR act
CCCCc1nnc(NC(=O)C2CCCO2)s1 (stereo unspecified),-86*
O=C(NCc1ccco1)c1ccc(-c2cccc(Cl)c2)o1,-74*
CN1CCN(C(=O)c2cc(-c3ccccc3)on2)CC1,-80*
CCc1ccc(/C=C\C(=O)N2CCCC2)cc1,-78*
O=C(NNC(=S)Nc1ccccc1)c1ccc(O)cc1,-131*
COc1ccc(OCc2cc(C(=O)N(C)Cc3cnccn3)no2)c(Cl)c1,-71*
COc1ccccc1C(=O)Nc1cccc2cccnc12,-81*
CCc1ccc(NC(=O)c2cc(C(C)C)on2)cc1,-103*
CN(C1=C(N2CCOCC2)C(=O)c2ccccc2C1=O)c1ccccc1,39
O=C1c2ccccc2C(O)N1c1ccc(Cl)cc1 (stereo unspecified),-67*
Clc1ccccc1/C=N/NC1=Nc2cccc3cccc1c23,-230*
COc1ccc(OC)c(NC(=O)c2nc3ccccc3s2)c1,-168*
Cc1c(C(=O)Nc2ccc(Br)cc2)cnn1C,-112*
CCOc1cc(C(C(=O)NCC2CCCO2)N(C(=O)Cn2nnc3ccccc32)c2ccc(C(C)=O)cc2)ccc1O (stereo unspecified),-67*
COc1ccccc1OCC(=O)NC1CCCCCC1,-76*
CC1CCN(C(=O)CNC(=O)c2ccc(Cl)cc2Cl)CC1,-81*
c1ccc(-c2ccc(-c3[nH]ncc3CN3CCC(N4CCSCC4)CC3)cc2)cc1,-143*
C/C(=N\NC(=O)COc1ccccc1[N+](=O)[O-])c1cccs1,-146*
CCOc1ccc(-c2cc(CCCC(=O)NCc3ccc(C)cc3)no2)cc1,81
COc1cc(O)cc(O)c1C(=O)/C=C/c1ccccc1,-140*
COc1ccc(C(=O)c2ccsc2N)cc1,-97*
O=c1c(Cl)nc2cc(Cl)ccc2n1CCNc1ncc(C(F)(F)F)cc1Cl,110
Cc1ccc(C(=O)Nc2ccc(Cl)cc2C)c(Cl)c1,-71*
COCn1c(-c2ccc(OC)cc2)nc2ccccc21,-192*
CCCCC1(C)Nc2ccccc2-c2nc3ccccc3n21 (stereo unspecified),-146*
SMILES,aSyn UTR act
COc1cccc(N(C(=O)c2cccs2)c2nc3ccccc3s2)c1,-154*
Cc1ccc(S(=O)(=O)N/N=c2\sc3ccccc3n2C)cc1,-115*
O=C(Nc1ccc(F)cc1)c1ccc2nc[nH]c2c1,-82*
CCOC(=O)c1ccc(-c2ccc(/C=N/NC(=O)CN(c3ccccc3Br)S(C)(=O)=O)o2)cc1,-140*
Cc1ccc(NC(=O)c2cccs2)cc1,-145*
CSc1ccc(C(=O)N2CCc3ccc(NC(=O)c4ccccn4)cc3C2)cc1,-73*
O=C(NNC(=S)Nc1ccccc1)c1cccc(Br)c1,-95*
Cc1ccc(-c2csc(NC(=O)CSc3nc(C)cs3)n2)cc1,-160*
Clc1cccc(-c2cc3nc4c(c(NCc5ccco5)n3n2)CCCC4)c1,-115*
Clc1ccc(OCCn2cnc3ccccc32)c(Cl)c1,-126*
O=C(N/N=C/c1cccs1)c1c[nH]c2ccccc12,-158*
Clc1ccccc1/C=C/c1ccnc2ccccc12,-109*
Nc1nc(NCCOCCO)nc(NC2CCCCC2)c1[N+](=O)[O-],68
O=C(Cc1cccs1)N/N=C/C(Br)=C/c1ccccc1,-258*
N/C(=N\OC(=O)C12CC3CC(CC(C3)C1)C2)c1ccccn1,-110*
COc1cccc(-c2nnc(NC(=O)C3CCCCC3)o2)c1,-96*
Cc1cccc(NC(=O)c2ccoc2C)n1,-86*
Cc1ccccc1OCc1nc2ccccc2n1C,-170*
O=C(NCCc1ccccn1)c1ccc2nc(Cc3ccccc3F)oc2c1,-111*
Clc1ccc(/C=N/NC2=Nc3cccc4cccc2c34)cc1,-191*
C=CCS/C(=N\n1cnc2ccccc2c1=O)N1CCCCC1,-86*
COc1ccc(-c2noc(-c3ccc(Cl)cc3)n2)cc1,-131*
Cc1ccc(C(CC(=O)c2ccco2)SCCO)cc1 (stereo unspecified),-90*
CN1CCN(CC(=O)Nc2ccc(OCc3ccccc3)cc2)CC1,-90*
Cc1cc2nc(-c3ccc(SCC(=O)Nc4ccc(S(=O)(=O)NC5CC5)cc4)nc3)[nH]c2cc1C,-116*
SMILES,aSyn UTR act
CCN(CC)CCCNC1=C(Cl)C(=O)c2ccccc2C1=O,76
CCOC(=O)c1c(C)[nH]c2c1cc(O)c1ccccc12,-189*
O=C(NCc1ccncc1)C(=O)N/N=C/c1ccc(OCc2ccccc2)cc1,-93*
COC(=O)C1C(=O)c2c([nH]c(C(=O)OCC3CCCO3)c2C)CC1C (stereo unspecified),-113*
COc1cc(CN2CCC(C(=O)NCC(C)(C)CN(C)C)CC2)ccc1OCc1ccccc1,-67*
COc1ccc(-c2c(C)nc3c(-c4ccc(F)cc4)cnn3c2N)cc1,-143*
CCOC(=O)c1ccc2[nH]c3c(c2c1)CCCC3,-124*
Cn1cc(C(=O)N/N=C/c2cccs2)c2ccccc21,-181*
COc1ccccc1C(=O)NNC(=O)c1cccc([N+](=O)[O-])c1,-62*
O=S(=O)(Nc1cccc(-c2ccc(N3CCCCCC3)nn2)c1)c1ccccc1F,-128*
Cc1cccc(S(=O)(=O)Nc2ccc(-c3nc4ccc(C)cc4s3)cc2)c1,-172*
CCn1cc(Cl)c(C(=O)Nc2ccc(OC)c(OC)c2)n1,-66*
